# Screens (PubChem BioAssay)
# Rows were chosen to be rich in hits. Some 3.2% of all compounds tested hit in one or more screens of this group.
# HDAC3 inh: human HDAC3 inhibition. 320,000 tested, 0.15% active. inhibition, % at 8.3 µM. O15379. recombinant HDAC3, fluorogenic peptide/trypsin coupled, fluorescence; in the data active means inhibition above about 26%, passing the limit was not always enough
# TMEM16A inh: blocks the mouse calcium-activated chloride channel TMEM16A; 310,000 tested, 1.2% active; HEK293 TMEM16A/YFP iodide influx fluorescence, ionomycin; normalized B-score (activity score, 25-100; higher = stronger inhibition) at 10 µM;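 active means ratio plate-corrected score three or more library SD toward inhibition, starting fluorescence score within five deviations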;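 further: score derived from kinetic fluorescence span divided by baseline fluorescence per well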
# CHT inh: human CHT choline transport inhibition; Q9GZV3; CHT-expressing cells, membrane potential dye, choline response; active compounds read low; B-score at 10 µM; 310,000 tested, 0.86% active; AID 488975;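 active means B-score over 3 SD under the library average, and starting fluorescence ratio not unusually high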;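 further: choline stimulus applied at its EC90 after an EC20 pre-addition; B-score computed on integrated fluorescence ratio after choline addition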
# PHOSPHO1 block: blocks human PHOSPHO1 phosphatase activity; Q8TCT1; recombinant PHOSPHO1, absorbance phosphatase assay; inhibition, % at 13.3 µM; 290,000 tested, 1.1% active; in the data active means inhibition above about 60%
# CHT allo act: allosteric activators of human choline transporter CHT. Q9GZV3. B-score at 10 µM. CHT-expressing cells, membrane potential dye, choline EC20; active compounds read high; LV-AA mutant CHT in HEK293 cells. 310,000 tested, 0.49% active;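 active means initial fluorescence not abnormally high and integrated response B-score, plate-corrected, over 3 SD above library mean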
# TMEM16A act: mouse TMEM16A channel activation, primary screen; AID 623877; HEK293 TMEM16A/YFP-H148Q/I152L, iodide quench fluorescence; active compounds read low; B-score at 10 µM; 340,000 tested, 0.3% active; Q8BHY3;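 active means fluorescence-ratio B-score plate-corrected deviation score at least 3 library SD below zero, with starting fluorescence score within 5 deviations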;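 further: channel opened by trigger with iodide after compound preincubation; score built on the fluorescence ratio of max minus min over baseline; more negative score means more quench and so TMEM16A activation or potentiation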
# * hit, by the source's call; i = inactive; . = no result shown.
SMILES,HDAC3 inh,TMEM16A inh,CHT inh,PHOSPHO1 block,CHT allo act,TMEM16A act
Cc1ccc(C)c2c1sc(=NC(=O)CN1C(=O)CCC1=O)n2C,3,i,i,-1,i,i
O=C(Cn1cnc2cc([N+](=O)[O-])ccc2c1=O)N1CCN(S(=O)(=O)c2ccccc2)CC1,-8,.,.,.,.,i
CCOC(=O)c1c(OCC)[nH]c2c1cc(O)c1ccccc12,0,i,i,67*,i,i
CCCn1c2ccccc2c2cnn(CC(=O)NC3CCC(C)CC3)c(=O)c21 (stereo not drawn),1,i,i,24,i,i
COc1cccc(CN(C)C(=O)CNC(=O)c2ccc(-c3ccccc3)cc2)c1OC,1,100*,i,30,i,i
O=C(NN1C(=O)/C(=C/c2cc([N+](=O)[O-])ccc2O)SC1=S)c1ccccc1O,-4,i,i,.,i,.
COCCCN(C(=O)c1cc2c(s1)CCCCC2)c1c(N)n(Cc2ccccc2)c(=O)[nH]c1=O,2,i,i,.,i,i
NS(=O)(=O)c1cc(C2(O)NC(=O)c3ccccc32)ccc1Cl (stereo not drawn),-1,i,i,4,i,i
CN(C)CC(C)(C)CNS(=O)(=O)c1cccc(Cl)c1Cl,3,i,i,75*,i,i
COc1ccc(OC)c(C(=O)NC(CC(N)=O)c2ccc(N3CCCCCC3)c([N+](=O)[O-])c2)c1 (stereo not drawn),7,i,i,-30,i,i
Cc1nc2ccc(S(=O)(=O)NC(C(=O)Nc3nc4ccc(Cl)cc4s3)C(C)C)cc2s1 (stereo not drawn),3,i,i,15,i,i
C=CC(C)(C)c1c(O)c(CC=C(C)C)c(O)c2c(=O)c3ccc(O)c(O)c3oc12,8,100*,i,.,i,i
COc1ccc(C(=O)c2cc([N+](=O)[O-])ccc2N2CCCC2)cc1,1,i,i,-2,i,i
CO/N=C/C(c1ncc(C(F)(F)F)cc1Cl)S(=O)(=O)c1ccccc1 (stereo not drawn),-6,i,i,0,i,i
CC1CCN(S(=O)(=O)c2ccc3c(c2)CC(C)N3C(=O)C2CCC2)CC1 (stereo not drawn),9,25*,i,29,i,i
Cc1ccc(O)c(C(=O)c2cnn(-c3ccccc3)c2)c1,0,i,i,-57,i,i
O=C(COC(=O)CCC(=O)c1ccc(F)cc1)NC1CCCCC1,-3,.,.,.,.,i
COc1ccc2c(c1OC)C(=O)N(c1cccc(C)c1)C2=O,8,i,i,9,i,-4.9*
CCC(C)(C)C1CCC2(CC1)NC(=O)N(CC(=O)N(C)CC(=O)Nc1ccccc1C(F)(F)F)C2=O (stereo not drawn),-1,i,i,4,i,i
Cc1cn([C@@H](CCCCNC(=O)OC(C)(C)C)C(=O)NCCCCCCCCCCC(=O)N2CCN(C(=O)OC(C)(C)C)CC2)nn1,4,i,-5.8*,.,i,i
CCOc1c(C)cc(-c2ncccc2O)cc1C,-4,i,i,10,i,i
CCC(=O)Nc1cccc(NC(=O)CSc2nnnn2Cc2ccccc2)c1,4,i,i,50,i,i
O=C(CN1CCCC1)Nc1ccc(OCc2ccccc2)cc1,3,i,i,22,i,i
COC(=O)Nc1sc2c(c1C(N)=O)CCCCCC2,4,i,i,69*,i,i
COC(=O)c1ccc(COc2ccc(/C=N/Nc3cccc(C(=O)O)c3)cc2)cc1,1,i,i,68*,i,i
SMILES,HDAC3 inh,TMEM16A inh,CHT inh,PHOSPHO1 block,CHT allo act,TMEM16A act
CN(c1ccc(C(=O)Nc2cccnc2)cc1)S(=O)(=O)c1ccc(Cl)cc1,.,i,i,63*,i,i
CC(Sc1ccsc1[N+](=O)[O-])C(=O)NCc1ccco1 (stereo not drawn),8,i,i,-12,i,i
CCOC(=O)CSc1nc2sc3c(c2c(=O)[nH]1)CC(C)(CC)OC3 (stereo not drawn),-1,i,i,81*,i,i
c1csc(Cc2nn3c(-c4ccncc4)nnc3s2)c1,-1,i,i,72*,i,i
O=C(c1ccc(CSc2nc3ccncc3[nH]2)cc1)N1CCN(c2cccc(Cl)c2)CC1,9,100*,i,-11,i,i
CC(=O)c1cccc(NC(=O)COC(=O)C2=COCCO2)c1,2,i,i,68*,i,i
Cc1cc(C)n(CC(C)(O)c2ccccc2)n1 (stereo not drawn),11,i,i,.,i,i
CN(C)S(=O)(=O)c1cccc(NC(=O)c2ccc(COc3ccccc3)cc2)c1,.,25*,i,16,i,i
Cc1ccnc(NC(=O)c2cccc(NC(=O)CC3SC(N4CCCCC4)=NC3=O)c2)c1 (stereo not drawn),3,.,.,.,.,-38*
COc1ccc(C(=O)NNC(=S)NC(=O)c2ccc(Cl)cc2)cc1,0,100*,i,.,i,i
CC1CN(C(=O)c2cccc(S(=O)(=O)N3CCN(c4ccc(F)cc4)CC3)c2)CC(C)O1 (stereo not drawn),-1,i,i,-1,i,i
Cn1cc[nH]c1=S,.,.,.,6,.,-13*
COc1cccc(NC(=O)[C@H](C)NC(=O)N2CCn3c2nc2ccccc23)c1,-1,i,i,65*,i,i
Cc1ccc(S(=O)(=O)Nc2ccccc2N2CCCCC2)cc1,4,.,.,.,.,-20*
CCN(CC)S(=O)(=O)c1ccc(Cl)c(C(=O)NC)c1,-4,i,i,-3,i,i
CCC1(C)Cc2c(C#N)c(N)sc(=S)c2CO1 (stereo not drawn),-9,i,i,90*,i,-25*
N#C/C(=C(/O)CCl)c1nc2c(s1)CCc1ccccc1-2,9,25*,-10*,-40,i,i
COc1cccc(N2CCN(CC(=O)Nc3nnc(-c4ccccc4)s3)CC2)c1,3,25*,i,26,i,i
O=C(NCc1n[nH]c(=S)n1-c1ccc(Cl)c(Cl)c1)c1ccc(S(=O)(=O)N2CCCCC2)cc1,3,i,i,-128,i,i
Cc1ccc(OCC(=O)NNC(=O)CSc2nnc(-c3ccc(C)cc3)n2C)cc1,-13,i,i,-9,i,i
COCOc1ccc(C=O)c(O)c1,2,i,i,.,i,i
C=CCSc1nnc2c(n1)OC(c1cccnc1)Nc1ccccc1-2 (stereo not drawn),-3,i,i,82*,i,i
Cc1cccc(CNS(=O)(=O)c2csc(C(N)=O)c2)c1,3,i,i,15,i,i
